Experimental data from paper PMC10668032, “Altered binding affinity of SIX1-Q177R correlates with enhanced WNT5A and WNT pathway effector expression in Wilms tumor”.
Whole data set: some 33,000 sequences, median “e-score” near -0.053, cut for the highest 2% near 0.38. This excerpt belongs to a sample that is enriched for the highest values.

molecular target: T1, SIX1 homeodomain (reference allele) (human, UniProt Q15475 108-198); test: universal protein binding microarray; Universal all-10-mer PBM (8x60K, AMADID 030236), 300 nM GST-tagged protein, Alexa Fluor 488 anti-GST; buffer, salt, pH and temperature not stated (as in Berger); high values mean tight binding; settings: protein: ivt; tags: N-terminal GST; dsDNA, one strand shown
T1 sequence: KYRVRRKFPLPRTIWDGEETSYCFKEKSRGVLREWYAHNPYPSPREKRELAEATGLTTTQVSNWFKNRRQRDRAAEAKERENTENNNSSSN
Summary of the method: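 Duplicate protein binding microarrays (universal 'all 10-mer', 8×60K format) were incubated with GST-tagged homeodomains at 300 nM final concentration. Binding was quantified as 8-mer E-scores with the Universal PBM Analysis Suite.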

Sequence	binding signal
CATGAAAG	0.157 ± 0.0184 E-score
GGCTATCA	0.392 ± 0.0544 E-score
GATATCCA	0.452 ± 0.0127 E-score
TAACACGA	0.19 ± 0.0238 E-score
AATTATAC	0.165 ± 0.066 E-score
ACACCCAA	0.331 ± 0.0548 E-score
ATACATTA	0.223 ± 0.0139 E-score
ATCGGTCG	0.225 ± 0.0271 E-score
CTATCAAC	0.29 ± 0.0532 E-score
AACATATC	0.378 ± 0.0821 E-score
CGATCCCG	0.332 ± 0.04 E-score
TACCGCGA	0.25 ± 0.0197 E-score
ATCCCATG	0.311 ± 0.0488 E-score
AATACCAG	0.306 ± 0.0188 E-score
GATCACAA	0.31 ± 0.0262 E-score
ATCACTAA	0.166 ± 0.051 E-score
AGATACCG	0.37 ± 0.00507 E-score
CTTGGATA	0.236 ± 0.024 E-score
CTCCGATC	0.185 ± 0.0542 E-score
CAGATACC	0.433 ± 0.00544 E-score
TATCCCGA	0.315 ± 0.0248 E-score
ACACCTCA	0.24 ± 0.0368 E-score
ATATACCG	0.393 ± 0.00521 E-score

Sequence	binding signal
CGAATCCA	0.1647 ± 0.00129 E-score
GGTGTTGA	0.258 ± 0.0174 E-score
CTTAGATA	0.19 ± 0.0471 E-score
GAGATAGA	0.183 ± 0.00408 E-score
AAGATACG	0.322 ± 0.0506 E-score
ATCGACAC	0.306 ± 0.0819 E-score
TAATATTA	0.161 ± 0.0729 E-score
GGATAATA	0.328 ± 0.0761 E-score
CTGGATAC	0.387 ± 0.0256 E-score
ATAGGGGA	0.287 ± 0.00909 E-score
AATACTTG	0.151 ± 0.0521 E-score
GGTATACC	0.464 ± 0.0068 E-score
CATATCCC	0.352 ± 0.0303 E-score
GCAGGATA	0.329 ± 0.0306 E-score
GCATATAA	0.175 ± 0.0587 E-score
ATCTCAAG	0.215 ± 0.0235 E-score
TATCTCAA	0.329 ± 0.0572 E-score
AGGTATCA	0.487 ± 0.00797 E-score
AGCGGTAT	0.3428 ± 0.000445 E-score
GGCGATGA	0.193 ± 0.0619 E-score
TGATAGCA	0.323 ± 0.0297 E-score
GATTACAC	0.164 ± 0.0334 E-score
ATACGCTG	0.268 ± 0.0386 E-score

Sequence	binding signal
AACGGTGT	0.253 ± 0.00261 E-score
ACACGGGC	0.179 ± 0.0209 E-score
CAGGATAG	0.315 ± 0.00491 E-score
AATACTCA	0.255 ± 0.0524 E-score
CTACCATA	0.167 ± 0.0746 E-score
CATGATCC	0.394 ± 0.00778 E-score
ACACCCCA	0.365 ± 0.0445 E-score
ACCATACC	0.154 ± 0.0389 E-score
ATCGCAAC	0.198 ± 0.0486 E-score
CCATCTCA	0.164 ± 0.00629 E-score
GGAGGATA	0.387 ± 0.0115 E-score
ATCCATGC	0.253 ± 0.0158 E-score
TATCATAA	0.381 ± 0.0345 E-score
AATACCGA	0.321 ± 0.0139 E-score
AGGGTGTC	0.4355 ± 0.00243 E-score
ACCCAGCT	0.181 ± 0.00331 E-score
ATACGGGA	0.367 ± 0.0155 E-score
ATCGCTCG	0.199 ± 0.0182 E-score
CTATGGTA	0.305 ± 0.0461 E-score
GATATATC	0.441 ± 0.0284 E-score
ATACGGTA	0.405 ± 0.0105 E-score
CCAAGATA	0.229 ± 0.0485 E-score
TAGGTATA	0.382 ± 0.0292 E-score

Sequence	binding signal
AATCCGCA	0.204 ± 0.0414 E-score
ACACCCTG	0.321 ± 0.0135 E-score
GATCCTCA	0.295 ± 0.0129 E-score
TACGGATA	0.401 ± 0.0137 E-score
CCCATATA	0.309 ± 0.0133 E-score
GGGATCGA	0.385 ± 0.0533 E-score
ATACGATC	0.388 ± 0.00595 E-score
CATACCGG	0.166 ± 0.0474 E-score
ATCGTGTC	0.274 ± 0.0122 E-score
AATACTTC	0.2 ± 0.116 E-score
AAAGATAT	0.351 ± 0.0934 E-score
ACCGTCTC	0.251 ± 0.0203 E-score
CATCCGGC	0.226 ± 0.0528 E-score
AGTCATAT	0.257 ± 0.0554 E-score
AACTATCC	0.281 ± 0.0413 E-score
ACCGATAG	0.352 ± 0.018 E-score
GCGGATTA	0.318 ± 0.0316 E-score
CTAACACC	0.213 ± 0.0035 E-score
AGTATCGC	0.435 ± 0.0231 E-score
ACAGGGAT	0.297 ± 0.0162 E-score
